tested on: VDR:RXRa (NR concentration 270 nM, RXRa partner concentration 90 nM); assay: PBM binding z-score (relative to random genomic background probes); higher = stronger binding; sequences stand for … in GC…GCGATTGACAGCGTAGAATGAAGG
Procedure: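 Protein-binding microarray (Agilent 4x180K custom design, double-stranded 60-nt probes: 5' GC cap, 34-nt variable region, 24-nt constant primer region; full probe sequence given). Purified or IVT nuclear receptor:RXRα heterodimers (3:1 NR:RXRα, mostly 270:90 nM) or homodimers were incubated for 1 h in PBS with 2% milk and no ligand, then detected with Alexa488 antibodies. Fluorescence from o1-orientation probes (~5 replicates averaged) was converted to z-scores against 500 random hg19 background probes. Variable regions are seed direct-repeat (DR0–DR5) sites, all their single-nucleotide variants and half-site ablations.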

Row | Sequence | PBM binding z-score
1 | AACGAAAGGTCGAGGTGAGTATAGAGAAAGGGAA | 2.85
2 | TCATATAGGTACACAGGTGAAAGTCCGTAAGTTA | 1.32
3 | TGAATGAGGTTATAAGATCTGGGAACGTTGCAAA | 0.768
4 | CCTATTAGTTGGCCATAAGGGCAACCGAAGCTCG | 0.196
5 | GGTATTAGTTGAAAGGGCAACCGAATGATTCTCG | 1.16
6 | AGGCAAAGTTCACTAGGTAACGTAAGATTCAGCT | 3.88
7 | TTACCAAGTTGAGCTGAGGTCGTTGATCCAACTC | 2.7
8 | TCTATTAGTTGAAGAGCAACCGACGAGTCCGTTT | 0.538
9 | GCTTACGGGTCAAAGGTTATAGAATGAATAGAAT | 5.63
10 | TGAGTGAGGTTAAAGATCAGGGAACGTGGCGTCG | 1.66
11 | TCATATAGGTAAACAGGTGAAAGTCCGTAAGTTA | 1.27
12 | CCTCGGAGTACAACAGGAGGTCAGAGCTGCCAGA | 2.09
13 | ACACCAAGGTGATCGTGAGGTCGTTGATACTAAC | 3.21
14 | GCATATAGGTAATACGAGGTGAAAGTCCGATTGT | 0.598
15 | ACTATTAGTTGACTTACGGCAACCGATACGACGC | 0.0942
16 | CGTCAAAGTTCAACTAAGGCAACGTAAAGCACGC | 4.19
17 | AATACAGGGGCATCGTAGGCCAGAGTACGCACAG | 0.784
18 | TCGAGTAGGTAAGTCGGGGCATTCAGCCAACATA | 0.394
19 | TCTCGGAGGATACGAAGGTCAGAGCTTTCCAGAG | 0.765
20 | GGAACGAGGGCATTCGATTTGATAGCATGGCGAT | 1.73

Row | Sequence | PBM binding z-score
21 | TCGAGTAGGTGACCAATGGGGCATTCAGCTTTCT | -0.154
22 | CAAACTAGGTCAAGCGGTCAAAGTCCGCTTCCCG | 2.99
23 | TCATATAGGTAAATGCTAGGTGAACGTCCGATCT | 0.914
24 | TTACCAAGGTGAGCTGAGGTCGCTGATCCAACTC | 2.9
25 | TCGAGCAGGTTAGTCGGGGCATTCAGCCAACATA | 2.09
26 | TCGAGTAGGTTAGTCGGGGCATTAAGCCAACATA | 1.66
27 | TCGAGTAGGTTACCAATGGGGCATTCAACTTTCT | 0.521
28 | TAATATAGGTAAAGGTGAAAGTCGAACGATATGA | 1
29 | CGAACGAGGGCATGAGTTGATACCAAATGCCGAT | 1.83
30 | CCTACTGGGCCACAAAGGTCATTGATGCCGATAA | 5.28
31 | CCTAGCAGGCCTGGGTCACTCAAGCATTTCGCTT | 0.546
32 | AGTCTAAGTTCATCTAGGTAACGTAAGATATGCT | 4.65
33 | TCCGCTAGGTCAGTTGGTCAGCTAACGAGCTGCC | 0.232
34 | ATCGAAAGGTCGACGAGGTAAGTATACACCGTTT | 4.59
35 | TCGAGTAGGTTAAGGGCATTCAGAATGGCGTCGA | 0.959
36 | CGAACGAGGGCGTGAGTTGATAGCAAATGCCGAT | 0.224
37 | CAAACTAGGTCATTGACAGGACAGTGAATAGTAA | 2.42
38 | CCTAGCAGGCTAATCTGGGTCACTCAAGGCTTGA | 0.385
39 | CTATCAAGGTGAACAAGGTCGTTGATTACTATTC | 6.12
40 | TCTTGTAGATCAATAGAGGTGAAGAAAGTGCGCT | 0.991

Source: the supplement of paper PMC6555819
